The values that follow come from PubChem BioAssay (EPA / NIEHS).

The target in experiment [1] is Aryl hydrocarbon receptor (Homo sapiens) (UniProt P35869). Put plainly: ATG_Ahr_CIS: Attagene CIS-FACTORIAL HepG2 Assay for human Aryl Hydrocarbon Receptor (Ahr) (AID 2282930; active = hit-call score of the fitted dose curve at least 0.9, where 1 is the maximum; inactive = score below 0.9). Particulars: HepG2 AhR cis-factorial reporter transcription; actives raise or lower the signal. Summed up: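 Following 24 h of chemical dosing, transfected HepG2 liver cells with cis-driven reporter units were lysed for RNA; reporter mRNA was quantified via RT-PCR and capillary electrophoresis, and responses fitted bidirectionally from DMSO.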
Chain of Aryl hydrocarbon receptor (Homo sapiens) (P35869 whole entry, looked up): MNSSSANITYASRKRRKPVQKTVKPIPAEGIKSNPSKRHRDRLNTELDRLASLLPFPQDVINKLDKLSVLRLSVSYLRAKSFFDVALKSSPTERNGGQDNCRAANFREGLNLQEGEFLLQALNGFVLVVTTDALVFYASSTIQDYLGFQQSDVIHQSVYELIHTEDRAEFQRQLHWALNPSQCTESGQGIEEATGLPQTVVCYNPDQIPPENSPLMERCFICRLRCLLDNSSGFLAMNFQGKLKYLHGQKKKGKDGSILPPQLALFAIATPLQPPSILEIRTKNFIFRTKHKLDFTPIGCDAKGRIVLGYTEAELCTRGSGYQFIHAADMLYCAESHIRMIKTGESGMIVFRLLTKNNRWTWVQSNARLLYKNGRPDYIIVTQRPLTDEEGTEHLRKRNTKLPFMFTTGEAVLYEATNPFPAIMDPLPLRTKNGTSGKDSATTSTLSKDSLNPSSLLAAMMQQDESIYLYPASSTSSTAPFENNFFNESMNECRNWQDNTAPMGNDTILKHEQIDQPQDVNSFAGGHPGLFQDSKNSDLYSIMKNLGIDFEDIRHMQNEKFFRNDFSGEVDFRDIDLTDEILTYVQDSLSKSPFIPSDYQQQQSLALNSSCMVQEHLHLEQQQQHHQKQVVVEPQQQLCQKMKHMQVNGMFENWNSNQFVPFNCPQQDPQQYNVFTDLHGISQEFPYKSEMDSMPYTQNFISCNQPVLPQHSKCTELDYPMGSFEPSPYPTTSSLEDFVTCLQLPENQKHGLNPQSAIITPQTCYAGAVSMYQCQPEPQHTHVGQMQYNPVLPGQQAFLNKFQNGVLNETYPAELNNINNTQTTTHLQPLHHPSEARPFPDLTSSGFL

Experiment [2] in a line: ATG_AP_1_CIS: Attagene CIS-FACTORIAL HepG2 Assay for human Activator Protein 1 (AP-1) (AID 2282931; active = hit-call score of the fitted dose curve at least 0.9, where 1 is the maximum; inactive = score below 0.9). As to conditions: HepG2 Attagene cis-factorial AP-1 reporter mRNA; actives raise or lower the signal. In short, it runs like this:
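We transfected HepG2 cells transiently with a set of cis-regulated reporter transcription units, dosed them for 24 h, and quantified reporter mRNA via RT-PCR and capillary electrophoresis, scoring gain or loss of signal relative to DMSO.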

Experiment [3] can be described thus: ATG_E_Box_CIS: Attagene CIS-FACTORIAL HepG2 Assay for human Enhancer Box (E-box) (AID 2282936; active = hit-call score of the fitted dose curve at least 0.9, where 1 is the maximum; inactive = score below 0.9). Particulars: HepG2 E-box cis-reporter transcription, actives raise or lower the signal. Summed up: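 Endogenous transcription factor activity was sensed in human HepG2 liver cells through transfected cis-promoter reporter units. After 24 h of dosing, total RNA was reverse-transcribed and reporter cDNA resolved by capillary electrophoresis.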

Experiment [4] can be described thus: ATG_GRE_CIS: Attagene CIS-FACTORIAL HepG2 Assay for human Glucocorticoid Response Elements (GRE) (AID 2282947; active = hit-call score of the fitted dose curve at least 0.9, where 1 is the maximum; inactive = score below 0.9). Particulars: HepG2 GRE cis-reporter, Attagene multiplex mRNA; actives raise or lower the signal. In short, it runs like this:
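Cells (HepG2) bearing transfected cis-promoter reporter transcription units were treated with chemical for 24 hours. Reporter mRNA was measured via RT-PCR with capillary electrophoresis, and activity was fitted in both directions relative to DMSO.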

Experiment [5] is described as follows: ATG_PBREM_CIS: Attagene CIS-FACTORIAL HepG2 Assay for human Phenobarbital-responsive Enhancer Module (PBREM) (AID 2282955; active = hit-call score of the fitted dose curve at least 0.9, where 1 is the maximum; inactive = score below 0.9). Particulars: HepG2 PBREM cis-reporter, Attagene multiplexed transcription; actives raise or lower the signal. Summed up: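 Multiplexed cis-reporter readout in human hepatoma HepG2 cells; PBREM-regulated transcript quantified after 24 h exposure by fluorescent RT-PCR fragment analysis. Signal changes up or down fitted relative to DMSO.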

Experiment [6] is described as follows: ATG_PPRE_CIS: Attagene CIS-FACTORIAL HepG2 Assay for human Peroxisome Proliferator-activated Response Element (PPRE) (AID 2282958; active = hit-call score of the fitted dose curve at least 0.9, where 1 is the maximum; inactive = score below 0.9). As to conditions: HepG2 PPRE cis-element reporter, Attagene transcription factor profiling; actives raise or lower the signal. Summed up: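 DMSO served as negative control and baseline for bidirectional curve fitting. Signal came from PPRE-regulated reporter mRNA in HepG2 cells, measured 24 h post-dosing by RT-PCR, 6-FAM primer extension and capillary electrophoresis.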

Experiment [7] can be described thus: ATG_M_06_TRANS: Attagene TRANS-FACTORIAL HepG2 Assay for M06 Transcription Factor (Internal Marker) (AID 2282983).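 Note: reporter transcript level by RT-PCR then capillary electrophoresis fluorescence.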 As to conditions: HepG2 Attagene TRANS M06 internal marker reporter. Summed up: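 Background control endpoint: reporter mRNA from transiently transfected HepG2 after 24 h dosing, detected by RT-PCR with capillary electrophoresis fluorescence. Analysed for gain versus DMSO.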

A short description of experiment [8]: ATG_NFI_CIS: Attagene CIS-FACTORIAL HepG2 Assay for human Nuclear Factor I (NFI) (AID 2282989; active = hit-call score of the fitted dose curve at least 0.9, where 1 is the maximum; inactive = score below 0.9). As to conditions: HepG2 cis-regulatory reporter, NFI response element transcription; actives raise or lower the signal. Summed up:
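Read-out: reporter mRNA via RT-PCR plus capillary electrophoresis with fluorescence detection. Transiently transfected HepG2 (endogenous TF activity on cis promoters), 24 h compound exposure; gain or loss of signal fitted against DMSO.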

Experiment [9] addresses Peroxisome proliferator-activated receptor gamma (Homo sapiens) (UniProt P37231). Kind of experiment: ATG_PPARg_TRANS: Attagene TRANS-FACTORIAL HepG2 Assay for human Peroxisome Proliferator-activated Receptor-gamma (PPARg) (AID 2283007). In short, it runs like this: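 Chimeric NR-Gal4 transactivation is measured in transiently transfected HepG2 cells by reporter mRNA induction at 24 h. Detection uses RT-PCR with fluorescent labelling and capillary electrophoresis; DMSO defines baseline.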

Experiment [10] deals with Cellular tumor antigen p53 (Homo sapiens) (UniProt P04637). Kind of experiment: TOX21_p53_BLA_p5_ratio: Tox21 HCT-116 p53 Agonism Beta-lactamase Assay, Ratio, Phase 5 (AID 2283599). Summed up:
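HCT-116 cells carrying a p53-inducible beta-lactamase reporter were seeded at 4000 cells/well and dosed after 5 h with compound in DMSO (217-fold dilution). After 16 h at 37C, CCF4-AM substrate was added for 2 h, and the 460/530 nm emission ratio was scored as gain-of-signal versus DMSO.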

Experiment [11] shares this target. Put plainly: TOX21_p53_BLA_p4_ratio: Tox21 HCT-116 p53 Agonism Beta-lactamase Assay, Ratio, Phase 4 (AID 2283601). Summed up:
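HCT116 cells carrying an inducible beta-lactamase reporter were plated at 4000 cells/well, rested 5 h, then exposed to compounds in DMSO (217-fold dilution) for 16 h at 37C. CCF4-AM substrate was loaded 2 h at room temperature; 460/530 nm emission ratio scored gain-of-signal versus DMSO.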

A short description of experiment [12]: ATG_M_61_CIS: Attagene CIS-FACTORIAL HepG2 Assay for M61 Transcription Factor (Internal Marker) (AID 2282937; active = hit-call score of the fitted dose curve at least 0.9, where 1 is the maximum; inactive = score below 0.9). Particulars: HepG2 Attagene CIS-FACTORIAL M61 internal marker reporter; actives raise or lower the signal. In short, it runs like this:
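Multiplexed reporter mRNA assay, HepG2 human hepatoma cells, 24 h treatment. Signal: FAM-labelled, HpaI-digested RT-PCR fragments by CE. Fit: bidirectional, baseline DMSO.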

A short description of experiment [13]: ATG_M_32_TRANS: Attagene TRANS-FACTORIAL HepG2 Assay for M32 Transcription Factor (Internal Marker) (AID 2282984).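 Note: transcript level of a background control reporter unit measured by RT-PCR and capillary electrophoresis.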 Particulars: HepG2 Attagene TRANS M32 internal marker reporter. In short, it runs like this:
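After 24 h dosing of transfected HepG2 cells, total RNA was reverse-transcribed, reporter sequences PCR-amplified, 6-FAM labelled by primer extension and HpaI-digested before capillary electrophoresis. Signal increase over DMSO was fitted.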

For experiment [14], the target named is Retinoic acid receptor RXR-alpha (Homo sapiens) (UniProt P19793). Put plainly: ATG_RXRa_TRANS: Attagene TRANS-FACTORIAL HepG2 Assay for human Retinoid X Receptor alpha (RXRa) (AID 2283012). In short, it runs like this: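 Measures exogenous chimeric NR-GAL4 activity in transfected HepG2 liver cells after 24 h of dosing. Induced reporter mRNA was detected by RT-PCR with capillary electrophoresis, and gain of signal was analysed against DMSO.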
Chain of Retinoic acid receptor RXR-alpha (Homo sapiens) (P19793 whole entry, looked up, the tested form may be a part): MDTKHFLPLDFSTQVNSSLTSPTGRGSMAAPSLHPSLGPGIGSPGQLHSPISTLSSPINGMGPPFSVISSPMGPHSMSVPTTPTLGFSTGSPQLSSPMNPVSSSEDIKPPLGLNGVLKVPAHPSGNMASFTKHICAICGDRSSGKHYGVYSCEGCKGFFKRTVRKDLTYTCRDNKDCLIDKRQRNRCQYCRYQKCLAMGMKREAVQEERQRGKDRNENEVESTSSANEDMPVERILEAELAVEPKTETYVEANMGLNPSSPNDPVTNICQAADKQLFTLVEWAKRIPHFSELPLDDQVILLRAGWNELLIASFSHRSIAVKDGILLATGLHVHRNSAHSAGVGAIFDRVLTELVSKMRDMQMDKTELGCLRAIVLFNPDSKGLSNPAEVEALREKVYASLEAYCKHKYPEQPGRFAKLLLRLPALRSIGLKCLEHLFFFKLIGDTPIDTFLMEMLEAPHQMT

Experiment [15] deals with Cellular tumor antigen p53 (Homo sapiens) (UniProt P04637). Kind of experiment: TOX21_p53_BLA_p2_ratio: Tox21 HCT-116 p53 Agonism Beta-lactamase Assay, Ratio, Phase 2 (AID 2283592). In short, it runs like this: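 Plated HCT116 p53-bla cells (4000/well) received compound after 5 h, then 16 h at 37C/5% CO2. CCF4-AM added, 2 h RT. Ratio of 460 to 530 nm emission taken as the p53 reporter signal.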
Chain of Cellular tumor antigen p53 (Homo sapiens) (P04637 whole entry, looked up): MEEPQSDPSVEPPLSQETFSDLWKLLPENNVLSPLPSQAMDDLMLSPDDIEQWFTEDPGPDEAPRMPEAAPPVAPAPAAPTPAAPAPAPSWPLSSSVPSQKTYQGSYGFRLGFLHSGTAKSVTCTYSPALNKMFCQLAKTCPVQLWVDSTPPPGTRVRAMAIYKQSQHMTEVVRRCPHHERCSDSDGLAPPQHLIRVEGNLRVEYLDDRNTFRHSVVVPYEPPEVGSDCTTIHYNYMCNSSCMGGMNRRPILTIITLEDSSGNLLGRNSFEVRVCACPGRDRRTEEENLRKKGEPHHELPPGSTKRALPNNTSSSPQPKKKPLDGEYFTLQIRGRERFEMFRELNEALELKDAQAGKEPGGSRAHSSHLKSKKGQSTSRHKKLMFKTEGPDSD

The nature of experiment [16]: TOX21_p53_BLA_p5_viability: Viability Assessment in the Tox21 HCT-116 p53 Agonism Beta-lactamase Assay, Phase 5 (AID 2283600). Summed up: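 Workflow: seed 4000 cells per well, wait 5 h, add compounds (DMSO, 217-fold dilution), incubate 16 h, load CCF4-AM 2 h, add CellTiter-Glo, read luminescence after 30 min.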
Experiment [17] in a line: ACEA_ER_AUC_viability: ACEA Biosciences xCELLigence Real-Time Cell Analysis on Estrogen Receptor Agonism for Viability (AID 2283782).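 Note: hit means loss of impedance signal meaning reduced cell growth or viability.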 Summed up: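 Continuous-exposure impedance cell analysis uses T-47D cells in charcoal-stripped serum, eight 1:4 dilutions topping at 100 uM final, biological duplicate. Area under the growth curve at 80 h is fitted against DMSO baseline.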

The target in experiment [18] is Hypoxia-inducible factor 1-alpha (Homo sapiens) (UniProt Q16665). Put plainly: ATG_HIF1a_CIS: Attagene CIS-FACTORIAL HepG2 Assay for human Hypoxia Inducible Factor 1 (HIF1A) (AID 2282951; active = hit-call score of the fitted dose curve at least 0.9, where 1 is the maximum; inactive = score below 0.9). As to conditions: HepG2 Attagene cis-factorial HIF1a reporter transcription; actives raise or lower the signal. Summed up:
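Cis-element reporter constructs were transiently transfected into HepG2 cells, which were treated for 24 h; reporter RNA was reverse-transcribed, amplified, labelled and resolved by capillary electrophoresis.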

A short description of experiment [19]: ATG_M_19_TRANS: Attagene TRANS-FACTORIAL HepG2 Assay for M19 Transcription Factor (Internal Marker) (AID 2282974). Particulars: HepG2 Attagene TRANS-FACTORIAL M19 internal marker reporter. Summed up:
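Multiplexed TRANS format: HepG2 liver cells bearing transient GAL4-UAS reporter units, chemical treatment 24 h, reporter transcripts quantified by RT-PCR plus capillary electrophoresis. DMSO defines baseline.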

For experiment [20], the target named is human Retinoid X Receptor beta (RXRb), RXRB (gene 6257) (UniProt P28702). Put plainly: ATG_RXRb_TRANS: Attagene TRANS-FACTORIAL HepG2 Assay for human Retinoid X Receptor beta (RXRb) (AID 2283013). Summed up: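 Chimeric receptor-Gal4 activity was assessed in transiently transfected human HepG2 cells after 24 h exposure. Transcripts from GAL4-UAS reporters were quantified by fluorescent RT-PCR and capillary electrophoresis, with DMSO as negative control and baseline.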
Chain of human Retinoid X Receptor beta (RXRb), RXRB (gene 6257) (P28702 whole entry, looked up, the tested form may be a part): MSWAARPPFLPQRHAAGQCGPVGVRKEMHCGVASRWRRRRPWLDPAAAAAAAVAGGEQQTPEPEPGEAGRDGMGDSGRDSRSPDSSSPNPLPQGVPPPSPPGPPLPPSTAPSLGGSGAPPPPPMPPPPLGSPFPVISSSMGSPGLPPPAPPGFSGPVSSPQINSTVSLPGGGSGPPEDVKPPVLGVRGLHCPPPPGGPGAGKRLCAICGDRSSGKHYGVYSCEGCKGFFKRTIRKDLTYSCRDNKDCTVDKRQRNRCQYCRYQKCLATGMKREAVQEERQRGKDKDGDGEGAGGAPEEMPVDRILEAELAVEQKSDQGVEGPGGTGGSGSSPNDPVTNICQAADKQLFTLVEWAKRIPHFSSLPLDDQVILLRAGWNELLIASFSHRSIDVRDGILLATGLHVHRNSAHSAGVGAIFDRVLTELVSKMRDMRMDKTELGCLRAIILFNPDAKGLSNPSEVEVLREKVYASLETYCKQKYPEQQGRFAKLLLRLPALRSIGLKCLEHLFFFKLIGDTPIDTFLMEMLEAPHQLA

“And” between values parts separate entries of the source, which are not always exact repeats. Identical values can stand only once. Results filed as inconclusive are left out. Where a structure was tested more than once in an assay, its records may differ in their call. The source made the active and inactive calls. Rule for the calls, unless noted: active = hit-call score of the fitted dose curve at least 0.9, where 1 is the maximum; inconclusive = response in the unintended direction; inactive = score below 0.9.

Chain of Hypoxia-inducible factor 1-alpha (Homo sapiens) (Q16665 whole entry, looked up): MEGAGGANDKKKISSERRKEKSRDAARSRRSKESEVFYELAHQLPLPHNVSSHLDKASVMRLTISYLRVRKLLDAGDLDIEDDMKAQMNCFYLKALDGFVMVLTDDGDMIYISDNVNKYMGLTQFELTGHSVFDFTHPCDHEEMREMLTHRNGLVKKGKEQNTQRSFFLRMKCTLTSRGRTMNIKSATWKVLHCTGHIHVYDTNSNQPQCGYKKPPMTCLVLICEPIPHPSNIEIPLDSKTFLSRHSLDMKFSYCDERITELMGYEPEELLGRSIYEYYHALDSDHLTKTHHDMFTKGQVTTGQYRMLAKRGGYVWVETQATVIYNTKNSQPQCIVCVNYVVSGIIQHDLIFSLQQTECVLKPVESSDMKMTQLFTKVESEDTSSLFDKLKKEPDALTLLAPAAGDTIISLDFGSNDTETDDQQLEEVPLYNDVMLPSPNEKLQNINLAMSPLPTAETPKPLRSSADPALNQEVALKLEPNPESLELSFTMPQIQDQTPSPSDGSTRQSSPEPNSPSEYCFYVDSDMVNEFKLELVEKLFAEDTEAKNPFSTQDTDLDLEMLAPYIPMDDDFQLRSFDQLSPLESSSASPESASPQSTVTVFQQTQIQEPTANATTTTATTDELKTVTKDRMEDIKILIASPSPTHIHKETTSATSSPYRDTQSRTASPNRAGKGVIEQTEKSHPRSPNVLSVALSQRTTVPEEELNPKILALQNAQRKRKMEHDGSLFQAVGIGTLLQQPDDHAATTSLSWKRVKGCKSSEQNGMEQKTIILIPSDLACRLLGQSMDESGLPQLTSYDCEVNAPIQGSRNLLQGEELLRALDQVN
Chain of Peroxisome proliferator-activated receptor gamma (Homo sapiens) (P37231 whole entry, looked up, the tested form may be a part): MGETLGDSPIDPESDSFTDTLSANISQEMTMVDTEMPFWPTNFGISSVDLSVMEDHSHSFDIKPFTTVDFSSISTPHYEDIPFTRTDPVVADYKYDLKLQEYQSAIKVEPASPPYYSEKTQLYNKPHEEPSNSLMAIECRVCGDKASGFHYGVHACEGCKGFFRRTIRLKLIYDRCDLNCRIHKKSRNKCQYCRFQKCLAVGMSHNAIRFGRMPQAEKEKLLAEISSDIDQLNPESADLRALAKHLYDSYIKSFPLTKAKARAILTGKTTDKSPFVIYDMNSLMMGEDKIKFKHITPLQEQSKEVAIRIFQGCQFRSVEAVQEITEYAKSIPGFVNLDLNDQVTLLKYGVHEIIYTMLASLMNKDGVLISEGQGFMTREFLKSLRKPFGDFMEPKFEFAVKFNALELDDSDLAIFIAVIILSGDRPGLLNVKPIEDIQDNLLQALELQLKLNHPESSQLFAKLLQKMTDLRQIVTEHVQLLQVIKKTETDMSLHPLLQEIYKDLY

Consider `[CH3][Sn]([Cl])([Cl])[Cl]`, for which the compound was called inactive in [1], in [2], in experiment [3], in experiment [4], in experiment [5] and in [6]. Moreover, the call in [7], in experiment [8], in experiment [9], in [10] and in [11] was inactive.
As for `O=CNC(N1CCN(C(NC=O)C(Cl)(Cl)Cl)CC1)C(Cl)(Cl)Cl` (centres undefined), the outcome in experiment [1], in experiment [2], in experiment [3], in experiment [12], in [4] and in [5] was inactive. Also, the compound was classed as inactive in [6], in experiment [7], in [13], in experiment [9], in experiment [14] and in experiment [15]. The result in experiment [10], in experiment [16] and in experiment [17] was inactive.
Regarding `CN(C)N`, the compound was classed as inactive in experiment [1], in [2], in experiment [3], in [4], in [18] and in experiment [6]. The compound was called inactive in [7], in experiment [13], in experiment [8], in experiment [14], in experiment [10] and in [11]. For the same compound, the call in [17] was inactive.
Turning to `CC(C)(C)C(O)C(Oc1ccc(-c2ccccc2)cc1)n1cncn1` (centres undefined), the compound was called inactive in experiment [1], in experiment [3], in experiment [12], in [4], in experiment [5] and in experiment [6]. The call in experiment [19], in experiment [7], in experiment [13], in experiment [8], in experiment [14] and in [20] was inactive. Moreover, the AC50 in experiment [2] was 44.2 µM (active); in [9] it was 14.3 µM (active).
As for `Nc1ccc(-c2ccc(N)c(N)c2)cc1N`, the result in experiment [1], in [2], in experiment [12], in experiment [18], in [6] and in experiment [7] was inactive. Besides, the outcome in [13], in [8], in experiment [9], in [14], in experiment [20] and in [17] was inactive.
For the compound `Oc1cc(Cl)ccc1Cl`, the compound was called inactive in experiment [1], in experiment [2], in experiment [3], in [4], in [18] and in experiment [6]. Also, the outcome in [19], in experiment [7], in experiment [13], in experiment [8], in experiment [9] and in [14] was inactive. Moreover, the outcome in experiment [15], in experiment [10] and in experiment [16] was inactive.
With `C[C@]12CC[C@H](O)C[C@H]1CC[C@@H]1[C@@H]2C[C@@H](O)[C@]2(C)[C@@H](C3=CC(=O)OC3)CC[C@]12O`, the result in [1], in experiment [3], in experiment [12], in experiment [5], in [6] and in experiment [7] was inactive. The compound was called inactive in experiment [13], in [14] and in experiment [20]. The AC50 is 3.46 µM (active) in experiment [2]; 6.51 µM (active) in experiment [4]; 2.61 µM (active) in [8]; 1.87 µM (active) in experiment [9]; 1.75 µM (active) in experiment [17].
As for `O=P1(NCCCl)OCCCN1CCCl` (centres undefined), the outcome in experiment [1], in [2], in experiment [3], in experiment [12], in experiment [4] and in experiment [18] was inactive. In addition, the result in experiment [5], in experiment [19], in experiment [13] and in [9] was inactive. The AC50 in experiment [17] was 37.7 µM (active).
For `CC(C)(c1cc(Cl)c(O)c(Cl)c1)c1cc(Cl)c(O)c(Cl)c1`, the call in experiment [1], in experiment [2], in [3], in experiment [12], in [4] and in [6] was inactive. Further, the compound was called inactive in [19], in [7], in [13], in experiment [14], in experiment [10] and in [16]. In addition, the outcome in experiment [11] was inactive. The AC50 in experiment [9] is 3.75 µM (active); in experiment [20], 9.09 µM (active); in [15], 37 µM (active) and 16.5 µM (active); in [10], 24.2 µM (active); in experiment [11] it was 19.7 µM (active); in experiment [17], 90.8 µM (active).

The term AC50 denotes the concentration at which the activity in the assay is half-maximal.
